An excerpt weighted towards active compounds, which were near 3.7% of everything screened.
PLK1 PBD block: inhibitors of human PLK1 polo-box domain binding. P53350. Plk1 PBD binding of FITC phosphopeptide, fluorescence polarization. Potency, µM, for inactives: max response, negative = inhibition, usual class: inhibitors. hit rate 2.8% among 360,000; note: potency is the fitted concentration of half-maximal effect; series mostly up to about 57 µM; % is set by controls: 0 for no effect and ±100 for the full control effect; nearly all actives have a fitted effect of over 65% in size
VDR inh: vitamin D3 receptor (human) inhibition. VDR-SRC2-3 peptide fluorescence polarization, 2 h. P11473. AID 504847. hit rate 0.93% among 400,000. Potency, µM, without a hit: max response, negative = inhibition, actives largely listed as inhibitors; note: potency is the fitted concentration of half-maximal effect; % is set by controls: 0 for no effect and ±100 for the full control effect
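Two reagent solutions held at 4 deg C in the dark were dispensed, compounds pinned at 23 nl, and the mixture incubated 2 h at room temperature. Read-out: fluorescence polarization of VDR–SRC2-3 peptide binding.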
TCR activator: T cell receptor activation; primary human leukocytes, anti-CD3, IL-2 HTRF, 48 h; Potency, µM (series often up to 9.22 µM), inactives show top-dose activation of IL-2 secretion, hits mostly activators; 330,000 tested, under 10 active; AID 504894; note: % of control where 0% means no effect
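Primary human leukocytes incubated 48 hr with anti-CD3 beads plus compound, without co-stimulation. Secreted IL-2 measured by HTRF (europium cryptate/d2 anti-IL-2 pair, 320 nm excitation, 665 nm emission).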
FEN1 inhibitor: inhibitors of human flap endonuclease 1; Recombinant FEN1 flap cleavage, fluorescence, 15 min; Potency, µM (series often up to 114 µM), for the others: at the top dose activity change, negative = inhibition, most hits filed as inhibitors; hit rate 0.35% among 390,000; note: potency is the fitted concentration of half-maximal effect; % is set by controls: 0 for no effect and ±100 for the full control effect; nearly all actives have a fitted effect of over 65% in size
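Recombinant FEN1 (10 nM) was preincubated with pin-transferred compounds for 15 min at room temperature, then flap DNA substrate (50 nM final) was added. Plates were read at 0 and 15 min, and normalized concentration–response data were fitted to a four-parameter Hill equation.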
PI5P4K alpha inh: inhibitors of human PI5P4K alpha. hit rate 1.2% among 330,000. PI5P4Kalpha enzyme, ADP-Glo luminescence, 60 min; stronger effect = lower value. P48426. max response, %; active = max response of -50% or lower; inconclusive = between -30% and -50%; inactive = -30% or higher; note: value at the top dose of about 77 µM; % is set by controls: 0 for no effect and ±100 for the full control effect
Target sequence (P48426 whole entry, looked up): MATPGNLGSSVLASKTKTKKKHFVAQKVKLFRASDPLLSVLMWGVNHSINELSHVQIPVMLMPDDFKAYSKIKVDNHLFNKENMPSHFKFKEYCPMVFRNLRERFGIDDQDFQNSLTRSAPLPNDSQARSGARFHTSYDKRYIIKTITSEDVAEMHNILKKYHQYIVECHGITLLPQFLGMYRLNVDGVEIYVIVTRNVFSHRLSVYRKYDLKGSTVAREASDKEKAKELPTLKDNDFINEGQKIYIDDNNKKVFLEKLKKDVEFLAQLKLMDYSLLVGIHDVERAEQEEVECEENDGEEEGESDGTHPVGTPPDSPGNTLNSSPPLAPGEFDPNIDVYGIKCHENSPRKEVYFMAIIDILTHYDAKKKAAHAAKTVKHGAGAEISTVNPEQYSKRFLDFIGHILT
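Enzyme plus substrate dispensed, test compounds pinned in, then ATP (5 microM final) added. After 60 min at RT, ADP-Glo reagent 1 for 45 min and reagent 2 for 30 min preceded luminescence imaging.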
WRN helicase inh: inhibitors of human WRN helicase | WRN helicase unwinding, fluorescent forked duplex, kinetic | Q14191 | AID 651768 | hit rate 0.46% among 360,000 | Potency, µM (highest dose often 114 µM), inactives show at the highest dose activity change, negative = inhibition, usual class: inhibitors; note: potency is the fitted concentration of half-maximal effect; % is set by controls: 0 for no effect and ±100 for the full control effect; nearly all actives have a fitted effect of over 55% in size
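Kinetic red-fluorescence monitoring (525/598 nm) tracks WRN helicase activity after 100 nM fluorophore-quencher forked duplex and 2 mM ATP are added to 20 nM enzyme pretreated 15 min at room temperature with compound.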
The depositor's hits bear a star; ? = inconclusive; · = no result shown; [ ] = another dose, or the depositor's remark. Unless noted, calls come from the whole dose curve; as a rule, active = well fitted curve in the direction sought with a large enough effect; inconclusive = small, poorly fitted or top-dose-only effect, or another doubt; inactive = no such curve, though single readings can be large; an effect the other way counts as inactive or inconclusive.

SMILES	PLK1 PBD block	VDR inh	TCR activator	FEN1 inhibitor	PI5P4K alpha inh	WRN helicase inh
CSCc1nnc(NC(=O)c2ccc(S(=O)(=O)N(C)C)cc2)o1	13µM*	-13%	1%	-12%	-6	0%
Cc1ccc(-c2nc(C(=O)NC3CCCCCC3)no2)cc1	9.5µM*	79µM*	1%	?	-20	-8%
CCCNC(=O)c1ccc(N2CCC3(CC2)CC(c2ccccc2)=NO3)c(NC(=O)c2cccc(OC)c2)c1	27µM*	-25%	4%	-10%	-4	-8%
Cc1ccc(S(=O)(=O)Nc2ccc(O)c3ncccc23)cc1	-9%	-10%	1%	13µM*	1	-26%
COc1cccc(NC(=O)CSc2nnc(-c3ccco3)c(-c3ccco3)n2)c1	13µM*	89µM*	-5%	?	-63*	45µM*
CCSc1nnc2ccc(-c3ccc(OC)c(OC)c3)nn12	21µM*	?	-7%	-3%	-10	?
CC(C)(C)c1ccc(C(=O)/C(C#N)=C/c2cccs2)cc1	7.5µM*	-13%	-14%	-26%	10	-17%
COc1ccccc1/C=N/Nc1cc(C)nc2ccc(C)cc12	9%	-11%	-3%	5%	15	-8%
CCC1CCCCN1C(=S)NC(=O)c1cccs1 (centres undefined)	-13%	-10%	-6%	15%	-5	-9%
CCOC(=O)c1c(C)oc2ncnc(N3CCN(c4ccccc4F)CC3)c12	·	5%	·	6%	·	·
CCCN(Cc1cc2cc(C)ccc2[nH]c1=O)C(=O)c1ccccn1	19µM*	?	0%	13%	?	5%
CC(C)CCN1C(=O)c2ccc(C(=O)Nc3ccc(Br)cc3C(=O)O)cc2C1=O	?	79µM*	·	-25%	?	-8%[11.6 µM]
C#CCOCCOCCOCCNc1nc(N2CCN(C(=O)CCCCCCCCCCNC(=O)[C@@H](CCSC)n3cc(CCO)nn3)CC2)nc(N2CCN(C(=O)CCCCCCCCCCNC(=O)[C@H](CCC(=O)O)n3cc(CCCCCN)nn3)CC2)n1	-2%	5%	6%	-23%	-16	1%
N#Cc1c(C(F)(F)F)cc(-c2ccco2)nc1SCc1ccncc1	-4%	-11%	-8%	-11%	-2	-3%
Cc1cc(C)nc(SCC(=O)NN=C2CCCC2)n1	6.7µM*	?	-12%	?	-50*	4%
CSC1=C(C#N)C(=O)NC(c2ccccc2O)S1 (centres undefined)	2.1µM*	-15%	11%	5%	-15	-35%
CC(C(=O)N1CCCCC1)N(C)CC(=O)Nc1ccc(F)c(F)c1F (centres undefined)	-2%	·	·	·	-2	0%
Cc1c(C(=O)N2CCCCC2)c(S(=O)(=O)N2CCC(C)CC2)c(C)n1C	21µM*	?	9%	-5%	-5	3%
C=C(C)C1CCC2(C(=O)O)CCC3(C)C(CCC4C5(C)C(C=O)C(O)C(C)(C)C5CCC43C)C12 (centres undefined)	?	-4%	0%	-5%	-54*	-4%[11.6 µM]
CCc1nnc(NC(=O)CSc2nc(-c3ccccc3)c(-c3ccccc3)o2)s1	-2%	1%	4%[46.1 µM]	-3%	3	-9%[57.1 µM]
CCOCCCNC(=O)CSCc1nc(-c2ccc(SC)cc2)oc1C	30µM*	-5%	1%	-7%	6	3%
Cc1cc(C)n(CC(C)NC(=O)c2cc(COc3ccc(F)c(F)c3)on2)n1 (centres undefined)	-4%	-14%	-5%	-11%	-1	-2%
O=c1cc(/C=C/c2ccc([N+](=O)[O-])cc2)c2ccccc2[nH]1	·	·	·	-10%	·	·
COc1ccc(Nc2nc(-c3ccc4c(c3)NC(=O)CO4)cs2)cc1	?	-12%	0%	-2%	1	-11%
Clc1ccc(NC2(c3nnnn3C3CCCCC3)CCCCC2)cc1	27µM*	?	0%	-6%	-12	-8%
COc1ccc(/C=C(/NC(=O)/C=C/c2ccccc2)C(=O)O)cc1	-4%	12%	1%	0%	-1	15%[57.1 µM]
CCOC(=O)c1c(-c2ccc(OCC)cc2)csc1NC(=O)CCN1C(=O)c2ccccc2C1=O	·	·	-3%[46.1 µM]	·	·	·

Source: PubChem (National Center for Advancing Translational Sciences (NCATS))
